According to PubChem BioAssay:
Unmarked numbers belong to inactive results. How the calls were made is not given here.

Molecular target: Pantothenate synthetase (Mycobacterium tuberculosis (strain ATCC 25618 / H37Rv)) (UniProt P9WIL5)
Assay: Coupled enzyme confirmation of inhibitors against recombinant Mtb PanC (AID 375);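 further: 0% = full reaction with vehicle and 100% = no enzyme background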
Conditions: coupled enzyme assay; at 10 µM, hits give high values

Chain of Pantothenate synthetase (Mycobacterium tuberculosis (strain ATCC 25618 / H37Rv)) (P9WIL5 whole entry, looked up): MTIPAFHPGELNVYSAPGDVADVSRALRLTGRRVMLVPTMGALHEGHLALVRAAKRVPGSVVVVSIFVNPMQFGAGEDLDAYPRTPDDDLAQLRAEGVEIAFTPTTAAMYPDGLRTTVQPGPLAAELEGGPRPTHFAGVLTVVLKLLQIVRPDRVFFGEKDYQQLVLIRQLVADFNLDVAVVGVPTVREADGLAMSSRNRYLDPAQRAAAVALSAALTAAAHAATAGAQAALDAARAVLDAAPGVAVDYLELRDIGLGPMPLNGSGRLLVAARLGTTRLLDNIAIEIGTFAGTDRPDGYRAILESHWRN

SMILES | inhibition [%]
Cc1nc(SCCC(=O)O)c2ccccc2n1 | 6
Cc1ccc(S(=O)(=O)NCCNC(=O)c2ccccc2)cc1 | 4
COc1ccc(/C(O)=C2/C(=O)C(=O)N(CCCN(C)C)C2c2ccc(Cl)cc2)cc1OC (stereo not given) | 3
COc1ccc(N(C(=O)c2ccco2)C(C(=O)NC2CCCC2)c2ccc(N(C)C)cc2)cc1OC (stereo not given) | 1
CCCn1c(=O)c2ccccc2n2c(SCc3cc(=O)n4ccsc4n3)nnc12 | 0
CCN(CC)S(=O)(=O)c1ccc(F)c(C(=O)NCCC(C)C)c1 | 2
O=C(NCC1CCCO1)C1c2ccccc2C(=O)N1C1CCCCCC1 (stereo not given) | 0
CCCOc1ccccc1C1CC(=O)Nc2cc3c(cc21)OCCO3 (stereo not given) | 2
COc1ccc(CN2CC(C(=O)NCc3ccccn3)CC2=O)cc1 (stereo not given) | 5
COc1ccc(C)cc1NC(=O)CCN1CCCC1 | 0
CCOCCCNC(=O)c1cc2sc(Cl)cc2n1CC | 0
CCCCOc1ccc(C(=O)Nc2ccc(N3CCN(C(C)=O)CC3)cc2)cc1 | 0
C=CCN(C(=O)CNS(=O)(=O)c1ccccc1)C(C(=O)NCCOC)c1ccncc1 (stereo not given) | 0
Cc1cccc(N2CCN(C(=O)c3ccc(NS(=O)(=O)c4c(C)noc4C)cc3)CC2)c1C | 0
COc1ccccc1CNC(=O)C1CCCN(S(=O)(=O)c2cnc[nH]2)C1 (stereo not given) | 0
Cc1cc(=O)oc2cc(Oc3ncccn3)ccc12 | 6
CCCC(=O)Nc1ccc2oc(-c3cccnc3)nc2c1 | 0
NC(=O)c1sc2nc(N3CCCCC3)c3c(c2c1N)CCCC3 | 0
CC(C)CCNC(=O)C(c1cccs1)N(CC1CCCO1)C(=O)Cn1nnc2ccccc21 (stereo not given) | 0
Cc1ccccc1C(=O)NC1CCN(CC(=O)Nc2nccs2)CC1 | 0

SMILES | inhibition [%]
CC1=C(C)C(=O)C(CCCCC#CCCCC#CCO)=C(C)C1=O | 6
CCOC(=O)CSC1=C(C#N)C(=O)NC(c2ccc(OC)c(OC)c2)S1 (stereo not given) | 16
CN(CC(=O)Nc1ccc(F)c(Cl)c1)S(=O)(=O)c1cccc2nsnc12 | 0
COc1ccccc1NC(=O)C1(C)Cc2ccccc2C(=O)O1 (stereo not given) | 0
Cc1ccc2cc3cc(C(=O)NCCN4CCOCC4)oc3nc2c1 | 4
CC(=O)c1cc(C#N)c(SCC(=O)OC(C)C)nc1C | 4
O=C(c1ccc(-c2cccc(C(F)(F)F)c2)o1)N1CCOCC1 | 0
Cc1ccc(-c2noc(-c3ccccc3C(=O)NCC3CCCO3)n2)cc1 (stereo not given) | 6
CCn1c(SCc2cccc(C(F)(F)F)c2)nnc1-c1ccco1 | 0
CCS(=O)(=O)N1CCC(C(=O)NCCc2ccc(C)cc2)CC1 | 0
Fc1ccccc1C(c1nnnn1Cc1ccc2c(c1)OCO2)N1CCN(Cc2ccccc2)CC1 (stereo not given) | 3
Cc1oc(-c2ccccc2F)nc1CS(=O)(=O)CC(=O)NCCCN1CCc2ccccc2C1 | 0
CCN(CC)C(=O)c1sc(NC(=O)c2ccco2)c(C#N)c1C | 15
O=C(Nc1cccnc1)c1cccc(NC(=O)c2ccco2)c1 | 0
Clc1ccc(Cl)c(-c2nn3c(Cn4cnc5ccccc54)nnc3s2)c1 | 0
CCc1nc2sc3ccccc3c(=O)c2c(=O)n1Cc1ccco1 | 0
O=S(=O)(c1ccc(S(=O)(=O)N2CCN3CCCC3C2)cc1)N1CCCC1 (stereo not given) | 0
CCN(CC)c1ccc(-c2nn3c(-c4cccnc4)nnc3s2)cc1 | 4
Cc1cc(C)n(-c2ccc(C(=O)Oc3ccc4c(c3)OCO4)cc2)n1 | 1
NC(=O)SCC(=O)Nc1cccc(Cl)c1 | 1
